# Data as given in PubChem BioAssay AID493170 (National Center for Advancing Translational Sciences (NCATS), 2011).
# Results filed as inconclusive are left out. Unmarked numbers belong to inactive results. The source made the active and inactive calls. The call rests on the fitted dose curve; in most records, active means well fitted inhibition curve with a large enough effect; inconclusive means small, poorly fitted or top-dose-only effect, or effect the other way; inactive means flat fitted curve, though single readings scatter.
# Target: Ubiquitin carboxyl-terminal hydrolase 2 (Homo sapiens) (UniProt O75604)
# Experiment: Ub-rhodamine 110 based assay for inhibitors Ubiquitin-specific Protease USP2a; further: nearly all actives have a fitted effect of over 50% in size
# Settings: USP2a Ub-rhodamine110 cleavage, fluorescence; series mostly up to 38.3 µM; activity change, negative = inhibition: at the top concentration
# In short: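 5 nM USP2a preincubated with compounds for 30 min at RT in 20 mM Tris-HCl pH 8.0, 2 mM CaCl2, 2 mM beta-mercaptoethanol, 0.05% CHAPS. Cleavage of 150 nM Ub-rhodamine 110 read kinetically (Ex 485/Em 531) for 7 min.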
# On the % scale 0 is the no-effect control and ±100 the full control effect; potency means the concentration at half of the fitted maximal effect.
# Chain of Ubiquitin carboxyl-terminal hydrolase 2 (Homo sapiens) (O75604 whole entry, looked up): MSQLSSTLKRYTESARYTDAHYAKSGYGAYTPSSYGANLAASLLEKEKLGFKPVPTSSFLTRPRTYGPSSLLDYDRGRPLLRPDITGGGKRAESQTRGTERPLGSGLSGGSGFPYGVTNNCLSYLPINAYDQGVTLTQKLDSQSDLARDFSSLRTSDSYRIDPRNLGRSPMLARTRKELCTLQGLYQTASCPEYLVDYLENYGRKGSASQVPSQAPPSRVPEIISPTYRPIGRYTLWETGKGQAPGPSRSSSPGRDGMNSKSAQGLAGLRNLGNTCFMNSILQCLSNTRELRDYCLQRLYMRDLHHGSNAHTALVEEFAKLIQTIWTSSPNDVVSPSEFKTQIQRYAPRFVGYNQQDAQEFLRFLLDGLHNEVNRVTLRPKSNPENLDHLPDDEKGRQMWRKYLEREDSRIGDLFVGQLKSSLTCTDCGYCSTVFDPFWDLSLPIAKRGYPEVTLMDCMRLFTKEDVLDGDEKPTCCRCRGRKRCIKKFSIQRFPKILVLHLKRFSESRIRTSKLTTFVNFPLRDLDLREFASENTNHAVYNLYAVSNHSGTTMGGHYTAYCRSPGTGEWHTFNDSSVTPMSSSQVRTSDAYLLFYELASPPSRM
SMILES,"activity change, negative = inhibition [%]",Potency
O=C(O)C1CCN1C1CCCCC1 (centres undefined),-9.55,–
CCCC(c1nnnn1Cc1ccc(OC)cc1)N1CCC(C(N)=O)CC1 (centres undefined),-9.57,–
Cc1ccc(O)c(CC(C)C)n1,-3.99,–
CC(C)C(=O)Nc1ccc(C(=O)N2CCCCCC2)cc1,-11.1,–
CN(C)c1ccc(C(CN)c2c[nH]c3ccccc23)cc1 (centres undefined),-5.84,–
CC(C)(C)C(=O)Nc1c2c(nc3c1CCC3)CCCC2,-12.7,–
Cc1c(NC(=O)C2CCCN(S(=O)(=O)c3cnc[nH]3)C2)c(=O)n(-c2ccccc2)n1C (centres undefined),-9.5,–
CCOC(=O)N1CCN(C(=O)CN(c2ccc(Oc3ccccc3)cc2)S(C)(=O)=O)CC1,-6.74,–
CCCCCCCCCCOC(=O)Cn1c(COc2cccc(C)c2)[n+](C)c2ccccc21,-8.36,–
COc1ccc(-c2[nH]ncc2/C=C(/C#N)C(=O)NC2CCCCC2)cc1,-12.3,–
CSC1=NCCN1C(=O)Cc1ccc(F)cc1,6.29,–
CNC(=O)NC(=O)CSc1ccc(NC(C)=O)cc1,-6.69,–
COc1cc(C)c(S(=O)(=O)NCc2ccc3c(c2)OCO3)cc1C,-4.79,–
COc1ccc(NC(=O)c2cc(-c3ccco3)nc3ccccc23)cc1S(=O)(=O)N1CCOCC1,–,4.47 µM (active)
COc1cc(/C=C/c2cc[n+](C)cc2)ccc1OCC(=O)Nc1ccc(Cl)c(Cl)c1,-14.5,–
Cn1c(=O)c2c(nc(CN3CCN(C(=O)c4ccco4)CC3)n2CCCc2ccccc2)n(C)c1=O,-13.3,–
COc1ccc2[nH]c(=O)c(CN(Cc3ccco3)Cc3nnnn3Cc3ccccc3)cc2c1,2.9,–
N#Cc1cc(Sc2ccccn2)c(Sc2ccccn2)cc1C#N,-10.2,–
Cc1ccc(S(=O)(=O)N2CCOCC2)cc1NC(=O)CN1C(=O)NC(C)(c2ccc(Cl)cc2Cl)C1=O (centres undefined),-5.06,–
COc1cc2cc(CN(CCN3CCCC3)C(=O)Nc3ccc(F)cc3)c(=O)[nH]c2cc1OC,-12.5,–

SMILES,"activity change, negative = inhibition [%]",Potency
COc1ccc(CN(Cc2cc3cc(C)ccc3[nH]c2=O)C(=O)N(C)C)cc1,-5.17,–
CC1(C(=O)O)Sc2[nH]c(=O)sc2C2c3ccccc3OC(=O)C21 (centres undefined),9.19,–
O=C(CSc1nc2ccccc2s1)NCCCN1CCOCC1,-12.4,–
COc1ccc(NC(=O)CSc2ncccc2C(=O)OC(C)C)cc1OC,-5.2,–
COc1cc(OC)cc(-c2c(C#Cc3ccsc3)c3cc(-c4ccc(OC)c(F)c4)ccc3n2C)c1,-6.24,–
CCOC(=O)c1sc(NC(=O)Nc2ccccc2)cc1C,-16.1,–
Cc1ccc2c(c1)c1c3n2CCN(C(=O)Cn2c(-c4ccccc4)noc2=O)C3CCC1 (centres undefined),-9.33,–
O=C(O)CN1C(=O)/C(=C\c2ccccc2OCc2ccc(Cl)cc2Cl)SC1=S,–,10 µM (active)
CCOc1ccc(C(=O)c2ccc(OCC)c(N)c2)cc1N,-6.4,–
O=C(CSc1ccc2nnc(-c3cccc(F)c3)n2n1)N1CCCc2ccccc21,-0.537,–
CSc1ncccc1C(=O)OCC(=O)N1CCOCC1,17.7,–
Cc1nc2ccccc2c2oc(C(=O)NCCN3CCN(C)CC3)cc12,-12.3,–
Cc1cccc(N=C2NC(=O)/C(=C/C=C/c3ccco3)S2)c1,–,10 µM (active)
CCCCc1ccc(/C=C2/C(=O)ON=C2c2ccccc2)s1,-9.15,–
C[C@H](CO)N1C[C@H](C)[C@@H](CN(C)S(=O)(=O)c2cccs2)Oc2c(NC(=O)Nc3ccc4c(c3)OCO4)cccc2C1=O,-4.09,–
Cc1ccc(S(=O)(=O)Nc2ccccc2-c2ccccc2NS(=O)(=O)c2ccc(C)cc2)cc1,–,8.91 µM (active)
CC1CCN(CC(O)COc2cccc(F)c2)CC1 (centres undefined),-2.9,–
CCC(C)NC(=O)C1CN(S(=O)(=O)c2ccccc2)CCN1S(=O)(=O)c1ccccc1 (centres undefined),-7.74,–
COc1ccc(N(C(=O)C(C)C)S(=O)(=O)c2ccc(Cl)cc2)cc1,-17.7,–
